Screens from PubChem BioAssay.
Gal4-VP16 FLuc: Gal4-VP16 reporter inhibition counter-screen | Drosophila S2 Gal4-VP16 UAS-luciferase, luminescence, 20 h | 310,000 tested, 3.5% active | Potency, µM (doses to about 53.6 µM), for the others: top-dose activity, negative = inhibition, hits mostly inhibitors;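 further: Gal4-VP16 expression switched on by copper sulfate through the metallothionein promoter; potency means the concentration at half of the fitted maximal effect; on the % scale 0 is the no-effect control and ±100 the full control effect; nearly all actives have a fitted effect of over 50% in size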
SW480 rerep: inducers of DNA re-replication in SW480 colon cancer cells; SW480 DNA re-replication, Hoechst DNA content imaging, 48 h; Potency, µM (titrated, usually from 46.1 µM), for the others: at the highest dose re-replication activation, usual class: activators; 340,000 tested, 1.8% active; further: potency means the concentration at half of the fitted maximal effect; % of control where 0% means no effect; nearly all actives have a fitted effect of over 55% in size
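Readout is total intensity of Hoechst-stained nuclei, excited at 405 nm and collected at 500-530 nm. Compound treatment lasted 48 hr at 37 C in 5% CO2 before staining.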
MCF10A rereplic: inducers of DNA re-replication in MCF 10A breast cells; MCF 10A DNA re-replication, Hoechst nuclear intensity, 48 h; 350,000 tested, 2.9% active; Potency, µM (doses to about 46.1 µM), for inactives: top-dose activity, positive = re-replication, usual class: activators; AID 624296; further: potency means the concentration at half of the fitted maximal effect; % of control where 0% means no effect; nearly all actives have a fitted effect of over 50% in size
RORg inh: blocks mouse ROR gamma transcriptional activity; P51450; Drosophila S2 Gal4-RORgamma UAS-luciferase reporter, 20 h; Potency, µM (titrated, usually from 53.6 µM), without a hit: at the highest dose activity change, negative = inhibition, usual class: inhibitors; 310,000 tested, 5.4% active; AID 2551; further: potency means the concentration at half of the fitted maximal effect; on the % scale 0 is the no-effect control and ±100 the full control effect; nearly all actives have a fitted effect of over 60% in size
Target sequence (P51450 whole entry, looked up, the tested form may be a part): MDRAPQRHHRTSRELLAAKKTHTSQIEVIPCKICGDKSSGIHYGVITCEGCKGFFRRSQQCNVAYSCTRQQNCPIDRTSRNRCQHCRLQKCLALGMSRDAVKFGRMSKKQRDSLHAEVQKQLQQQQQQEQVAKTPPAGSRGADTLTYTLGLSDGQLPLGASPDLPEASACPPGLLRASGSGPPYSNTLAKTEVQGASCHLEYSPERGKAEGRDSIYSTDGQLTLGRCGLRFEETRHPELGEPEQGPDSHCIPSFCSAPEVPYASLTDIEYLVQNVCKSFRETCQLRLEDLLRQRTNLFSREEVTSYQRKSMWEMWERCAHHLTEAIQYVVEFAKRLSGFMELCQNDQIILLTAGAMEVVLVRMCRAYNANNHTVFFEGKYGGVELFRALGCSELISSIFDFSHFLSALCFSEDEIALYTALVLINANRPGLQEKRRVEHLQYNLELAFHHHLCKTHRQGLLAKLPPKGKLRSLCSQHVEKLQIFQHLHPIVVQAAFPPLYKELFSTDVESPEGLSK
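Read-out: Photinus luciferase luminescence; inhibitors lower reporter signal. Insect Schneider cells with Gal4-ROR gamma fusion under metallothionein promoter, UAS reporter; 700 uM final copper sulfate induction, 20 hr, ambient temperature.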
IL1B secr inh: inhibitors of inflammasome signaling (IL-1 beta secretion). THP-1 LPS/ATP IL-1B secretion, AlphaLISA, 16 h; hits give low values. activity change, % at 57.5 µM. 360,000 tested, 4.7% active; in the data active means activity change below about -50%; inconclusive means mostly about -30% to -49%; further: on the % scale 0 is the no-effect control and ±100 the full control effect
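Secreted IL-1B measured by AlphaLISA bead assay after 16 h compound exposure of THP-1 cells; compounds (final up to 57.5 uM) added 1 h before LPS (250 ng/mL) and ATP (1.25 mM) stimulation; lower signal means less secretion.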
Starred values were filed as active, the others as inactive; ? = inconclusive; nt = not tested or not shown; [ ] = remark or other dose. This is a sample that favours compounds with a hit; in the whole collection about 11% have one here. Unless noted, the call rests on the fitted dose curve; in most records, active means well fitted curve in the direction sought with a large enough effect; inconclusive means small, poorly fitted or top-dose-only effect, or another doubt; inactive means no such curve, though single readings can be large; an effect the other way counts as inactive or inconclusive.

SMILES	Gal4-VP16 FLuc	SW480 rerep	MCF10A rereplic	RORg inh	IL1B secr inh
CCOC(=O)CNC(=O)CSc1nc(-c2ccc(C)cc2)ns1	-3%	0%	-6%	-18%	-152*
CCCCNC(=S)NNC(=O)c1sccc1C	-22%	?	3%	1.4µM*	5
O=C1CC(NCCc2ccccc2)C(=O)N1CCc1ccccc1 (configuration not stated)	23%	-23%	0%	4%	-2
CN(CC(=O)Nc1cccc(F)c1)C(=O)c1cn(-c2ccccc2)nc1-c1ccc(Cl)cc1	nt	21%	?	nt	-60*
O=C(Nc1nccs1)c1cn2ccccc2n1	7.1µM*	?	-1%	2µM*	0
C[C@H](CO)N1C[C@H](C)[C@@H](CN(C)C(=O)Oc2ccccc2)OCc2cn(nn2)CCCC1=O	nt	nt	nt	nt	8
CN(CCCC(=O)Nc1ccc(Br)cc1F)S(=O)(=O)c1ccccc1	nt	-3%	-6%	nt	18
COc1cc([N+](=O)[O-])cc(/C=N/NC(=O)Cn2nc(C)cc2C)c1O	?	?	?	?	7
CC(=O)C1=C(O)C(=O)N(Cc2ccccc2)C1c1ccc([N+](=O)[O-])cc1 (configuration not stated)	-1%	nt	nt	-22%	nt
CCC(C)Nc1nc2c(c(=O)n(C)c(=O)n2C)n1Cc1ccc(Cl)cc1 (configuration not stated)	-5%	5%	8%	27%	-27
COc1cccc(Nc2ncc3nc(-c4cccs4)c(=O)n(-c4ccccc4)c3n2)c1	?	nt	nt	-45%	nt
CC(Oc1ccc(Cl)cc1)C(=O)Nc1nccs1 (configuration not stated)	-15%	3%	17%	14µM*	-12
CCOc1ccc(/C=N/Nc2cc(C)nc(N3CCOCC3)n2)cc1	-8%	11%	9%	31%	30
CN1/C(=C\C=C(/C#N)C(=O)Nc2ccc(Cl)cc2)C(C)(C)c2ccccc21	-21%	19%	8%	-3%[10 µM]	-2
CN(C)CCOc1ccc(C(C)(C)c2ccccc2)cc1	5%	2%	13%	-12%	4
Cc1ccc(S(=O)(=O)Oc2ccccc2/C=N/N=C(N)N)cc1	-1%	?	-10%	-4%	-127*
CCCCCc1ccc(OCCC[n+]2ccccc2)c(CCCCC)c1	-15%	2%	?	10%	-94*
Cc1cc2c(cc1S(=O)(=O)N1CCN(c3cccc(C(F)(F)F)c3)CC1)OCC(=O)N2	-10%	?	23µM*	-23%	54
CCCCC[C@@H](C)N1C[C@@H](COCc2ccccc2)Oc2cc(N3CCC[C@@H]3COC)ccc2S1(=O)=O	nt	nt	nt	nt	56
COc1ccc(C(=O)NCc2nnc(SCC(=O)c3ccccc3)n2C)cc1OC	nt	-13%	1%	nt	13
CC(C)(C)c1ccccc1OCC(=O)Nc1ncn[nH]1	?	-4%	6%	11µM*	20
Cc1ccc2nc(SCc3nc4ccccc4c(=O)[nH]3)[nH]c2c1	?	1%	?	-24%	-98*
COc1cccc(Cn2c(=O)c(-c3cccs3)nc3cnc(OCc4ccccc4)nc32)c1	-8%	nt	nt	-14%	nt
COc1ccc(-c2cc(CCC(=O)N3CCN(c4cc(C)ccc4C)CC3)[nH]n2)cc1	nt	-3%	2%	nt	-5
Cc1cc(C(=O)N2CCN(S(=O)(=O)c3ccccc3F)CC2)c(C)o1	7%	4%	-13%	13µM*	1
SMILES	Gal4-VP16 FLuc	SW480 rerep	MCF10A rereplic	RORg inh	IL1B secr inh
Cc1cc(/C=C2\SC(=S)NC2=O)c(C)n1-c1ccccc1	?	-115%	-2%	10µM*	26
CCN1CCN(c2ccc(S(=O)(=O)N3CCOCC3)cc2NC(=O)/C=C/c2ccc(OC)c(OC)c2)CC1	nt	-1%	-6%	nt	?
COC(=O)c1cccc2c1-c1ccccc1/C2=N/O	?	2%	?	14µM*	-22
COc1ccc(/C=C/C(=O)c2ccccc2O)cc1	-11%[10 µM]	0.1µM*	10%	?	0
COCCN(C(=O)COC(=O)C1CCC(C(C)(C)C)CC1)c1c(N)n(Cc2ccccc2)c(=O)[nH]c1=O (configuration not stated)	nt	?	?	nt	-6
COCc1cc(C)nc(SCc2nc3ccccc3c(=O)[nH]2)c1C#N	2%	?	2.1µM*	23%	-10
CC(C)(C)NC(=S)NNC(=O)c1cccc(Br)c1	?	2%	-2%	4.5µM*	10
COc1ccccc1-c1cc(C(=O)N/N=C/c2cccs2)c2ccccc2n1	5.6µM*	7%	14µM*	4.5µM*	-3
S=c1[nH]nc(-c2ccccc2Cl)n1CC1CCCO1 (configuration not stated)	-7%	-4%	-3%	-8%	19
CSc1cccc(NC(=S)NC(=O)CCc2ccccc2)c1	8.9µM*	?	16µM*	3.2µM*	42
COc1ccc(Cl)cc1NC(=O)CN(C)C(=O)CN1C(=O)NC(C)(c2ccc3ccccc3c2)C1=O (configuration not stated)	nt	-2%	?	nt	-53*
Cc1c(C)c2cccnc2c2ncccc12	nt	?	?	nt	-4
Cc1ccc(C(C)C)cc1OCC(=O)NNC(=O)Nc1ccccc1	-7%	9%	12%	7%	30
CCOC(=O)C1=CNS(=O)(=O)NC1c1ccc(OC(C)=O)cc1 (configuration not stated)	nt	-7%	-6%	nt	12
CC(=O)N(C(C)=O)N1C(=O)/C(=C/c2ccc(Cl)cc2)SC1=S	-21%	-4%	?	8%	0
CS(=O)(=O)Cc1ccc(C(=O)N2CCCC2c2cccs2)cc1 (configuration not stated)	1%	-75%	3%	-4%	11
CCc1nc(SCC(=O)Nc2cc(C)ccc2OC)c2c(C)c(C)sc2n1	2%	-4%	18%	-18%	4
O=C(N/N=C/c1ccc[nH]1)c1cccc([N+](=O)[O-])c1	10µM*	0%	0%	7.9µM*	-8
CC(C)CC(=O)Nc1ccc(C(=O)COC(=O)CN2C(=O)NC3(CCCCC3C)C2=O)cc1 (configuration not stated)	nt	-5%	5%	nt	1
COc1ccc(CNC(=O)C(c2ccco2)N(Cc2cccs2)C(=O)Cc2cccs2)cc1 (configuration not stated)	-8%	?	?	21%	-52*
COc1ccccc1NC(=S)NC(=O)c1ccc(-c2ccc(Cl)cc2)o1	?	-1%	?	1.8µM*	7
Fc1cccc(/C=N/Nc2cc(N3CCOCC3)ncn2)c1	?	?	14%	9%	-53*
COc1ccc(C2COc3c(ccc(O)c3OC)C2)c(OC)c1O (configuration not stated)	4%	nt	nt	0%	nt
CCN1C(=O)c2cccc3c(S(=O)(=O)Nc4ccncc4)ccc1c23	1%	0%	1%	0%	21
CN1CCN(c2ccc(NC(=O)N3CCc4ccccc43)cc2)CC1	8.9µM*	1%	16%	10µM*	-20
CCOC(=O)Nc1ccc2c(c1)N(C(=O)CCN(CC)CC)c1ccccc1S2=O (configuration not stated)	13µM*	6%	?	?	-100*
